Rows were chosen to be rich in hits. Some 3.7% of all compounds tested hit in one or more screens of this group.
Mtb bLac sens = beta-lactam sensitization of Mtb H37Rv, H37Rv; inhibition, % at 25 µM; 330,000 compounds, 0.27% hits; M. tuberculosis H37Rv growth with meropenem, percent inhibition; AID 434955, 2010; call rule not given here;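 also: growth measured after seven days incubation then overnight dye step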
Rv3671c protease = Rv3671c serine protease inhibitors, primary screen, biochemical, fluorescence polarization, M. tuberculosis H37Rv | P9WHR9 | AID 2606, 2010 | 320,000 compounds, 0.048% hits | inhibition, % at 5.96 µM; in the data active = inhibition above about 38%;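 also: extracellular domain of Rv3671c used as enzyme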
UGM FP inh = M. tuberculosis UGM enzyme inhibitors, primary screen, biochemical, fluorescence polarization, single point; UDP-galactopyranose mutase (Mycobacterium tuberculosis (strain ATCC 25618 / H37Rv)), …; purified UGM, fluorescence polarization probe displacement; inhibition, % at 10 µM; 320,000 compounds, 0.06% hits; in the data active = inhibition above about 10%, passing the limit was not always enough; inconclusive = no clear call, values can overlap the other calls
FBA Mtb inh = Mtb FBA enzyme inhibitors, primary screen, biochemical, fluorescence, strain H37Rv. Fructose-bisphosphate aldolase (Mycobacterium tuberculosis (strain ATCC 25618 / H37Rv)), …. purified M. tuberculosis FBA, fluorescence read-out. inhibition, % at 1 µM. 360,000 compounds, 2.3% hits. AID 588726, 2011; in the data active = inhibition above about 27%
Target sequence (P9WQA3 whole entry, looked up): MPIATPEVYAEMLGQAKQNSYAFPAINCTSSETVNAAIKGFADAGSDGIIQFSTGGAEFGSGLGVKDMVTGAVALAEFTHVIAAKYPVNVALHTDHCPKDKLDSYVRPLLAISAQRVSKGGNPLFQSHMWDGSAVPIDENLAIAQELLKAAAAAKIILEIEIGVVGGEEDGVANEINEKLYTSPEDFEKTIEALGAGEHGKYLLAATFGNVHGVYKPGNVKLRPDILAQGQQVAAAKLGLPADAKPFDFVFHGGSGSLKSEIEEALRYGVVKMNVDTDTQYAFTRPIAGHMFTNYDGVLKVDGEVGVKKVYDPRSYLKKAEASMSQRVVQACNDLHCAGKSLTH
GDH-TPI inh = GDH-TPI coupling enzyme inhibitors, primary screen, artefact control for M. tuberculosis FBA inhibitor project, biochemical, absorbance, full deck. GDH-TPI coupled enzyme counterscreen, NADH absorbance. inhibition, % at 4.8 µM. 360,000 compounds, 1.2% hits. AID 588335, 2011; in the data active = inhibition above about 30%
FadD28 binding = inhibitors of FadD28 bisubstrate probe binding, primary screen, biochemical, fluorescence polarization, single point | inhibition, % at 12.5 µM | 360,000 compounds, 0.22% hits | Mycobacterium tuberculosis FadD28 fatty-acid-AMP ligase | AID 588549, 2011; in the data active = inhibition above about 8.5%, passing the limit was not always enough; inconclusive = no clear call, values can overlap the other calls
Numbers stand for hits.

Screening O=C(CN1CCCC1)NCC(=O)Nc1ccc(F)cc1 returned Mtb bLac sens inactive, Rv3671c protease inactive, UGM FP inh inactive, FBA Mtb inh active, GDH-TPI inh inactive and FadD28 binding inactive.
Screening CCOC(=O)CNC(=O)c1ccc(C)cc1 returned Mtb bLac sens inactive, Rv3671c protease inactive, UGM FP inh inactive, FBA Mtb inh inactive, GDH-TPI inh inactive and FadD28 binding inactive.
For O=C(NCc1ccco1)C1CCN(C(=O)c2ccc([N+](=O)[O-])cc2)CC1 the results were Mtb bLac sens inactive, Rv3671c protease inactive, UGM FP inh inactive, FBA Mtb inh inactive, GDH-TPI inh inactive and FadD28 binding inactive.
Screening CCOC(=O)c1ccc(N=NN(C)C)cc1 returned Mtb bLac sens inactive, Rv3671c protease inactive, UGM FP inh inactive, FBA Mtb inh inactive, GDH-TPI inh 36 and FadD28 binding inactive.
CN1CCN(C(=O)/C(=C/c2cn(C)c3ccccc23)NC(=O)c2ccccc2)CC1 was read as Mtb bLac sens inactive, Rv3671c protease inactive, UGM FP inh inactive, FBA Mtb inh inactive, GDH-TPI inh inactive and FadD28 binding inactive.
Screening CC(NCc1ccc(OCC(N)=O)cc1)C12CC3CC(CC(C3)C1)C2 (configuration not stated) returned Mtb bLac sens inactive, Rv3671c protease inactive, UGM FP inh inactive, FBA Mtb inh inactive, GDH-TPI inh inactive and FadD28 binding inactive.
CCc1ccccc1NC(=O)N1CCc2ccccc2C1 was read as Mtb bLac sens inactive, UGM FP inh inactive, FBA Mtb inh inactive, GDH-TPI inh inactive and FadD28 binding inactive.
COCCN1C=C(C(=O)OC)C(c2cc(Br)c(OC)c(OC)c2)C(C(=O)OC)=C1 was read as Mtb bLac sens inactive, Rv3671c protease inactive, UGM FP inh inactive, FBA Mtb inh active, GDH-TPI inh inactive and FadD28 binding inactive.
CN(C)N1C(=O)/C(=C/c2ccco2)SC1=Nc1ccccc1 was read as Mtb bLac sens inactive, Rv3671c protease inactive, UGM FP inh inactive, FBA Mtb inh inactive, GDH-TPI inh 40 and FadD28 binding inactive.
For CCC(=O)Nc1nc2ccc([N+](=O)[O-])cc2s1 the results were Mtb bLac sens inactive, Rv3671c protease inactive, UGM FP inh inactive, FBA Mtb inh inactive, GDH-TPI inh 31.0 and FadD28 binding inactive.
Cc1cc(C)c(C)c(C(=O)COC(=O)CNC(=O)CNC(=O)c2ccco2)c1C was read as Mtb bLac sens inactive, Rv3671c protease inactive, UGM FP inh inactive, FBA Mtb inh inactive and GDH-TPI inh inactive.
`CCc1ccc(N=C2NC(=O)/C(=C/c3cc(Br)c(OCC(=O)O)c(OC)c3)S2)cc1` gave Mtb bLac sens inactive, Rv3671c protease inactive, UGM FP inh inactive, FBA Mtb inh inactive, GDH-TPI inh 34 and FadD28 binding inactive.
Screening N#C/C(=C(/O)COC(=O)c1ccccc1O)c1nc2ccccc2s1 returned Mtb bLac sens inactive, Rv3671c protease inactive, UGM FP inh inactive, FBA Mtb inh inactive, GDH-TPI inh inactive and FadD28 binding inactive.
Cc1ccc(-c2nc(CS(=O)CC(=O)NCCCc3ccccc3)c(C)o2)cc1 (configuration not stated) was read as Mtb bLac sens inactive, Rv3671c protease inactive, UGM FP inh inactive, FBA Mtb inh inactive, GDH-TPI inh inactive and FadD28 binding inactive.
For CCOC(=O)C1CCCN(C(=O)C2COc3ccccc3O2)C1 (configuration not stated) the results were FBA Mtb inh inactive, GDH-TPI inh inactive and FadD28 binding inactive.
N=C1/C(=C/c2ccco2)C(=O)N=C2SC(CC(=O)N3CCCC3)=NN12 was read as Mtb bLac sens inactive, Rv3671c protease inactive, UGM FP inh inactive, FBA Mtb inh inactive, GDH-TPI inh 31 and FadD28 binding inactive.
CC(=O)c1cnc(N(C)C)s1 was read as Mtb bLac sens inactive, Rv3671c protease inactive, UGM FP inh inactive, FBA Mtb inh inactive, GDH-TPI inh 38 and FadD28 binding inactive.
Screening O=C(CC(=O)NC1CCCCC1)N/N=C/c1cccc2ccccc12 returned Mtb bLac sens inactive, Rv3671c protease inactive, UGM FP inh inactive, FBA Mtb inh inactive, GDH-TPI inh 31 and FadD28 binding inactive.
For O=C(NCCO)/C(=C\c1cccc([N+](=O)[O-])c1)NC(=O)c1cccs1 the results were FBA Mtb inh inactive, GDH-TPI inh inactive and FadD28 binding inactive.
Screening Cc1cc(C(=O)COc2cccc3cccnc23)c(C)n1C returned Mtb bLac sens inactive, Rv3671c protease inactive, UGM FP inh 16.3, FBA Mtb inh inactive, GDH-TPI inh inactive and FadD28 binding inactive.
Screening O=c1cc(-c2ccccc2)c2ccc(O)c(CN3CCCCC3)c2o1 returned Mtb bLac sens inactive, Rv3671c protease inactive, UGM FP inh inactive, FBA Mtb inh inactive, GDH-TPI inh inactive and FadD28 binding inactive.
Screening COc1ccc(C2c3cc4c(cc3OC(N3CCOCC3)C2C)OCO4)c(OC)c1 (configuration not stated) returned FBA Mtb inh inactive, GDH-TPI inh inactive and FadD28 binding inactive.
`COc1ccn(C2CCCCO2)c(=O)n1` (configuration not stated) gave FBA Mtb inh inactive, GDH-TPI inh inactive and FadD28 binding inactive.
For O=CN1CCN(C(=O)c2cccc([N+](=O)[O-])c2)CC1 the results were Mtb bLac sens inactive, Rv3671c protease inactive, UGM FP inh inactive, FBA Mtb inh inactive, GDH-TPI inh inactive and FadD28 binding inactive.
Screening CC(=O)COc1c(-c2ccco2)oc2ccccc2c1=O returned Mtb bLac sens inactive, UGM FP inh inactive, FBA Mtb inh inactive, GDH-TPI inh 32.3 and FadD28 binding inactive.
Screening CC(C)(C)OC(=O)NCCC(=O)Oc1ccc2ccc(=O)oc2c1 returned Mtb bLac sens inactive, Rv3671c protease inactive, UGM FP inh inactive, FBA Mtb inh active, GDH-TPI inh inactive and FadD28 binding inactive.
`CC1Oc2ccccc2C=C1/C=N/NC(=O)[C@@H](C)NC(=O)OC(C)(C)C` (some centres not stated) gave Mtb bLac sens inactive, Rv3671c protease inactive, UGM FP inh inactive, FBA Mtb inh inactive, GDH-TPI inh 37.5 and FadD28 binding inactive.
Screening COc1ccc(CNC(=S)Nc2ccc(F)c(Cl)c2)cc1 returned Mtb bLac sens inactive, Rv3671c protease inactive, UGM FP inh inactive, FBA Mtb inh inactive, GDH-TPI inh inactive and FadD28 binding inactive.
`COc1cc(/C=C(\C#N)c2nc3ccc(C)cc3[nH]2)c([N+](=O)[O-])cc1OC` gave Mtb bLac sens inactive, Rv3671c protease inactive, UGM FP inh inactive, FBA Mtb inh inactive, GDH-TPI inh 33.0 and FadD28 binding inactive.
Screening Cc1ccccc1S(=O)(=O)NC(=O)C1(C)CCN1C(=O)C(C)(C)c1ccccc1 (configuration not stated) returned FBA Mtb inh inactive, GDH-TPI inh inactive and FadD28 binding inactive.
